Experiment in all cases: NCI-60 one-dose screen, 48 h (100 = growth as untreated, 0 = no growth, -100 = all killed)
Common to all, as to conditions: 10 µM unless noted

The subject of assay [1] is BT-549 breast.
Assay [2] deals with MDA-MB-435 melanoma.
In assay [3] the test system is SW-620 colon.
Assay [4] deals with MCF7 breast.
Assay [5] has as its system HCT-116 colon.
In assay [6] the test system is HCC-2998 colon.
Assay [7] concerns KM12 colon.

This is part of a sample that, as a whole, favours compounds with a hit. Of some 83,000 tested, about 20% had one in any assay.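 Treatment: one concentration, 48 hours, 96-well format. Scoring: percent growth, with anything below 10 considered active.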 A number with no mark means an inactive call. The source made the active and inactive calls.

`COc1ccc(NC(=O)c2cccc(-c3cc(=O)c4c(O)c(OC)c(OC)cc4o3)c2)cc1`: the growth is 31% in assay [1]; 105% in assay [2]; 102% in assay [3]; 93.3% in assay [4]; 70.5% in assay [5]; 101% in assay [6]. For the same molecule, the growth in assay [7] was 103%.
With `C[C@@H]1CC[C@@H]2[C@@H]1[C@H](OC(=O)c1ccc3ccccc3c1)[C@]1(C3CCCCC3)C[C@@H](OC(=O)CO)[C@@]2(C)O1`, the growth in assay [1] is 0.366% (active); in assay [2], 72.1%; in assay [3], 65.1%; in assay [4] it was 20.5%; in assay [5] it was 28.3%; in assay [6] it was 51.3%. Also, the growth in assay [7] is 54.2%.
Consider `Cn1cc(Nc2nccc(-c3ccc(N4CCCC4)c(C#N)c3)n2)cn1`, for which the growth in assay [1] was 37.7%; in assay [2], 0.731% (active); in assay [3] it was 14.2%; in assay [4], 27.3%; in assay [5] it was 11.5%; in assay [6], 59.8%. Also, in assay [7], the growth was 31.6%.
As for `Clc1ccc2c(NCCCN3CCN(c4nc(-n5ccnc5)nc5ccccc45)CC3)ccnc2c1`, the growth in assay [1] was 67.6%; in assay [2] it was 71.2%; in assay [3], -52.9% (active); in assay [4], -29.3% (active); in assay [5], 72.8%; in assay [6], 95.7%. For the same molecule, the growth in assay [7] is 87.8%.
Consider `C=C1c2c(C)nn(-c3ccc(NC(C)=O)cc3)c2N(C)C23CC1C1(C)c4c(C)nn(-c5ccc(NC(C)=O)cc5)c4N(C)C(C)(CC12)C3` (configuration not stated), for which the growth in assay [1] is 44%; in assay [2], 30.6%; in assay [3], 27.9%; in assay [4], 9.67% (active); in assay [5] it was 13.4%; in assay [6], 44.7%. Further, the growth in assay [7] is 23.6%.
In the case of `c1ccc2c(c1)nc(-n1ccnc1)c1nc3ccccc3n12`, the growth in assay [1] is 45.5%; in assay [2], 76.1%; in assay [3], 65.7%; in assay [4] it was 62.5%; in assay [5] it was 52.5%; in assay [6], 76%. Also, the growth in assay [7] was 64.9%.
With `CS(=O)(=O)c1ccc(-c2nc3cc(Cl)ccc3n2CC(=O)NO)cc1`, the growth was 97.6% in assay [1]; 106% in assay [2]; 96.2% in assay [3]; 81.3% in assay [4]; 103% in assay [5]; 115% in assay [6]. Moreover, in assay [7], the growth was 93.9%.
As for `N#Cc1cccc(-c2nc3ccccn3c2NCCN2CCOCC2)c1`, the growth in assay [1] was 93.3%; in assay [2] it was 102%; in assay [3], 95.5%; in assay [4], 90.4%; in assay [5], 89.9%; in assay [6] it was 96.1%. Also, in assay [7], the growth is 88.6%.
With `CC[C@@H](C[C@H](CCO)c1ccccc1)c1cc2ccccc2o1`, the growth in assay [1] is 97.7%; in assay [2], 102%; in assay [3] it was 89.6%; in assay [4], 117%; in assay [5], 76.6%; in assay [6] it was 109%. Moreover, the growth in assay [7] is 88.7%.
As for `Cc1cc(Cl)nc(N(CCCNc2ccnc3cc(Cl)ccc23)Cc2ccccn2)n1`, the growth was 54% in assay [1]; 52.7% in assay [2]; 53.3% in assay [3]; 32.9% in assay [4]; 14.9% in assay [5]; 74.2% in assay [6]. Moreover, the growth in assay [7] is 48%.
As for `C=C(CNCCc1ccc(O)cc1)[C@@H]1CC[C@]2(COC3CCCCO3)CC[C@]3(C)[C@H](CC[C@@H]4[C@@]5(C)CCC(N)C(C)(C)[C@@H]5CC[C@]43C)[C@@H]12` (some centres not stated), the growth in assay [1] was -70% (active); in assay [2], -95% (active); in assay [3] it was -77.4% (active); in assay [4] it was -79.8% (active); in assay [5], -91.3% (active); in assay [6], -84.7% (active). Further, in assay [7], the growth is -85.7% (active).
Take `C/C(=N\NC(=O)Cn1c(-c2ccc(S(C)(=O)=O)cc2)nc2cc(Cl)ccc21)c1ccc(Cl)cc1`: the growth in assay [1] was 92.3%; in assay [2], 79.1%; in assay [3], 92.2%; in assay [4], 62%; in assay [5], 80.5%; in assay [6], 103%. Further, the growth in assay [7] was 76.4%.
Take `COc1ccc(/C=C(\C#N)n2nnc3cc(F)c(F)cc32)c(OC)c1OC`: the growth is 70.9% in assay [1]; 45.7% in assay [2]; 62% in assay [3]; 27.2% in assay [4]; 52.9% in assay [5]; 114% in assay [6]. Also, the growth in assay [7] was 67.8%.
`CCN1CCN(c2ccc(Nc3cc(-c4cccnc4Nc4c(Cl)c(OC)cc(OC)c4Cl)ncn3)cc2)CC1`: the growth in assay [1] was 60.1%; in assay [2] it was 89.7%; in assay [3] it was 55%; in assay [4] it was 40.9%; in assay [5], 71.9%; in assay [6], 75.6%. Moreover, the growth in assay [7] is 73.9%.
In the case of `C=C(CNCCc1ccc(O)cc1)[C@@H]1CC[C@]2(COC3CCCCO3)CC[C@]3(C)[C@H](CC[C@@H]4[C@@]5(C)CCC(NCCO)C(C)(C)[C@@H]5CC[C@]43C)[C@@H]12` (some centres not stated), the growth is 41.2% in assay [1]; -89.8% (active) in assay [2]; -76.2% (active) in assay [3]; -84.3% (active) in assay [4]; -95.3% (active) in assay [5]; -89.5% (active) in assay [6]. For the same molecule, in assay [7], the growth is -84.9% (active).
As for `O=C1C(Cl)C(c2ccccc2Cl)N1n1cnnc1` (configuration not stated), the growth in assay [1] is 97.3%; in assay [2] it was 103%; in assay [3] it was 94.5%; in assay [4] it was 97.4%; in assay [5], 96.4%; in assay [6], 98.4%. Also, the growth in assay [7] is 96.9%.

The record behind these values is PubChem BioAssay (NCI).
